Source: PubChem (National Center for Advancing Translational Sciences (NCATS))
DT40 TDP1 CPT: DT40-hTDP1 cell growth loss with CPT | 12% of 420,000 active | Potency, µM (series often up to 46.2 µM), for inactives: at the highest dose activity change, negative = growth inhibition, usual class: inhibitors | chicken DT40 Tdp1-/-;hTDP1 cells + 20 nM CPT, ATP luminescence, 48 h; note: potency is the fitted concentration of half-maximal effect; nearly all actives have a fitted effect of over 55% in size
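Chicken DT40 Tdp1-/- cells stably complemented with human TDP1 were seeded at 400 cells/well in medium containing 20 nM camptothecin, exposed to pin-transferred compounds, and grown at 37 °C for at least 48 hr. Viability was read as ATP luminescence.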
DT40 TDP1 no CPT: qHTS for Inhibitors of human tyrosyl-DNA phosphodiesterase 1 (TDP1): qHTS in cells in absence of CPT; DT40 Tdp1-/- hTDP1 cells, no CPT, ATP luminescence, 48 h; AID 686978, 2013; 15% of 420,000 active; Potency, µM (series often up to 46.2 µM), inactives show top-dose activity change, negative = growth inhibition, hits mostly inhibitors; note: potency is the fitted concentration of half-maximal effect; nearly all actives have a fitted effect of over 55% in size
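Camptothecin absent (DMSO only). Human TDP1-complemented DT40 knockout cells, 400 cells/well, 37 °C for minimum 48 hr; ATP measured via CellTiter-Glo, 30 min dark incubation, luminescence.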
HT1080NT lethal: kills 2HG-producing HT-1080-NT fibrosarcoma cells. HT-1080-NT fibrosarcoma viability, CellTiter-Glo ATP luminescence, 48 h. Potency, µM (titrated, usually from 46.1 µM), inactives show at the highest dose activity, negative = less viability, hits mostly cytotoxic. 1.6% of 360,000 active;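 note: NT is the 2HG producing partner of a matched IDH1 knockdown line; potency is the fitted concentration of half-maximal effect; 0% = DMSO-treated cells and -100% = media-only wells without cells; nearly all actives have a fitted effect of over 55% in size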
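Luminescent CellTiter-Glo readout after 48 hours of compound exposure at 37 degrees C defined viability of HT-1080-NT cells. Activity was normalized to DMSO wells and cell-free media wells; concentration-response curves were fitted and assigned curve classes.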
IL-1B inflam inh: inflammasome signaling inhibition, IL-1 beta readout. THP-1 LPS/ATP IL-1B secretion, AlphaLISA, 16 h; stronger effect = lower value. activity change, % at 57.5 µM. 4.7% of 360,000 active. AID 743279; in the data active = activity change below about -50%; inconclusive = mostly about -30% to -49%
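Secreted IL-1B measured by AlphaLISA bead assay after 16 h compound exposure of THP-1 cells; compounds (final up to 57.5 uM) added 1 h before LPS (250 ng/mL) and ATP (1.25 mM) stimulation; lower signal means less secretion.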
uPA surface inh: inhibitors of cell surface uPA generation. AID 540303. cell surface uPA generation assay, qHTS. 0.31% of 330,000 active. Potency, µM (titrated, usually from 38.3 µM), inactives show top-dose activity change, negative = inhibition, hits mostly inhibitors; active = well fitted inhibition curve with a large enough effect; inconclusive = small, poorly fitted or top-dose-only effect; inactive = no such curve, though single readings can be large or run the other way; tested in mouse RAW 264.7 cells; note: potency is the fitted concentration of half-maximal effect; nearly all actives have a fitted effect of over 55% in size
HT1080 IDH1KD tx: kills HT-1080 cells with IDH1 knockdown. HT-1080 IDH1 knockdown viability, ATP luminescence, 48 h. Potency, µM (top dose mostly 46.1 µM), for inactives: at the highest dose activity, negative = toxicity, actives largely listed as cytotoxic. 2% of 360,000 active. AID 686971;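 note: potency is the fitted concentration of half-maximal effect; 0% = DMSO wells and -100% = cell-free medium wells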
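After a 2 h attachment period, IDH1KD HT-1080 cells took pin-transferred compound for 48 h at 37 °C; ATP-based luminescence after 10 min room-temperature reagent incubation reported viability.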
The depositor's hits bear a star; u = inconclusive; x = no result given; [ ] = another dose, or the depositor's remark. This is a sample that favours compounds with a hit; in the whole collection about 19% have one here. Unless noted, calls come from the whole dose curve; as a rule, active = well fitted curve in the direction sought with a large enough effect; inconclusive = small, poorly fitted or top-dose-only effect, or another doubt; inactive = no such curve, though single readings can be large; an effect the other way counts as inactive or inconclusive. Unless noted, % is set by controls: 0 for no effect and ±100 for the full control effect.

SMILES	DT40 TDP1 CPT	DT40 TDP1 no CPT	HT1080NT lethal	IL-1B inflam inh	uPA surface inh	HT1080 IDH1KD tx
Cc1cccc(NC(=O)/C(C#N)=C\c2cc(C)n(-c3ccc(C(=O)O)cc3)c2C)c1	u	18.4µM*	1.5%	-78.3*	5.5%	0.0%
CNc1cc(C(=O)Nc2cccc(OCc3ccccc3)c2)ncn1	u	u	-0.8%	-20.0	x	0.2%
CSc1ccccc1NC(=O)CN(Cc1ccc(Cl)cc1)S(C)(=O)=O	-21.9%	-22.8%	-4.0%	-63.4*	-0.7%	1.0%
CC(C)CCN1CCN(CC(c2ccccc2)c2ccccc2)CC1CCO (stereo not drawn)	23.1µM*	20.6µM*	-9.0%	0.0	-2.6%	-14.0%
CC(C)Cc1nnc(NC(=O)CN2C(=O)NC3(CC(C)CC(C)(C)C3)C2=O)s1 (stereo not drawn)	u	u	11.5%	-12.7	5.2%	6.6%
Cc1ccc(-c2cc(C(=O)NCCCN3CCOCC3)c3ccccc3n2)cc1	-20.7%	u	-6.2%	u	-1.1%	2.9%
COc1cc(OC)c(C(=O)Nc2cccc3ccccc23)cc1OC	u	u	-1.7%	-5.4	-11.5%	9.8%
Cc1cc2c(c(-c3nc4ccccc4s3)c1)OC(CNC(=O)CCc1cccnc1)C2 (stereo not drawn)	0.116µM*	0.13µM*	x	x	x	x
Cc1cc(C(=O)CN2C(=O)NC(C)(CC(C)C)C2=O)c(C)n1-c1ccc2c(c1)OCO2 (stereo not drawn)	u	23.1µM*	-3.0%	-25.0	2.4%	-3.0%
CC(=O)c1ccc(S(=O)(=O)NCCOc2ccccc2)cc1	-24.6%	u	7.9%	-3.5	x	4.5%
CC[C@@H](C)[C@@H]1CN([C@@H](C)CN2CCC[C@H]2CN2C(N)=NC[C@@H]2Cc2ccccc2)C(=N)N1CCCC1CCCC1	u	u	-2.9%	-63.4*	9.3%	0.2%
CN(C)Cc1ccccc1-c1nccc(N(C)Cc2ccco2)n1	20.6µM*	u	x	x	x	x
COc1cccc(-n2c(=O)c3sc4ccccc4c3n(CC(=O)NC3CCCCC3)c2=O)c1	-15.1%	u	x	x	x	x
Cc1ccc(S(=O)(=O)N2[C@@H](c3cccc(Cl)c3)C(C(=O)OC(C)(C)C)=CC[C@H]2c2ccc(C(C)C)cc2)cc1	u	14.6µM*	16.3%	-6.6	x	1.2%
Cc1ccc2oc(/N=C(\N)NC(=O)C(C)(C)C)nc2c1	u	u	-11.7%	x	-11.0%	-6.7%
CC(C)(C)OC(=O)C[C@@H]1C/C=C\C[C@@H](CC(=O)N[C@H](CO)Cc2ccccc2)C(=O)NC[C@H](c2ccccc2)OC1=O	u	u	9.5%	11.2	-1.6%	4.3%
O=C(Nc1ccc(N2CCN(C(=O)c3ccc(Cl)cc3)CC2)cc1)c1cccs1	-25.9%	8.0%	-0.1%	0.0	-15.4%	0.4%
Cc1cc(NCc2ccccc2)nc2ccccc12	u	u	-29.1%	-3.4	-9.0%	u
CN(CC(=O)Nc1ccccc1Br)C(=O)c1cc(S(=O)(=O)N(C)C)ccc1N1CCCC1	-15.0%	-20.4%	2.1%	-16.8	3.2%	0.0%
CC1CCC(C(C)C)C(=O)/C1=C/c1ccc(N)cc1 (stereo not drawn)	14.6µM*	13µM*	-5.2%	3.3	-3.4%	u
CC1CCN(C(=O)c2ncn3c2c(=O)[nH]c2ccc(Br)cc23)CC1	-1.2%	-2.0%	1.7%	-0.9	x	2.1%
O=C(NCc1ccccc1)C(c1ccncc1)n1c(=O)c(-c2ccccc2)nc2ccccc21 (stereo not drawn)	-21.3%	u	-3.2%	-12.9	x	-12.4%
Cc1ccccc1Cn1c(=O)n(CCCCC(=O)NCc2ccccc2Cl)c(=O)c2ccccc21	-11.1%	u	x	x	x	x
N#Cc1nc(N2CCCC2)nc(N2CCCC2)n1	12.6µM*	14.1µM*	-18.0%	-91.5*	-6.2%	u
COc1cc2c(=O)n(Cc3ccccc3Cl)c(=O)n(CC(=O)Nc3ccc(C)c(C)c3)c2cc1OC	1.84µM*	7.31µM*	x	x	x	x
SMILES	DT40 TDP1 CPT	DT40 TDP1 no CPT	HT1080NT lethal	IL-1B inflam inh	uPA surface inh	HT1080 IDH1KD tx
Cc1ccc(CNC(=O)c2ccc(Cn3c(=O)c4ccccc4n(CC(=O)Nc4ccc(C)cc4C)c3=O)cc2)cc1	16.4µM*	u	x	x	x	x
CN(C)S(=O)(=O)c1ccc(Cl)c(NC(=O)CN2CCCC2)c1	2.8%	-3.6%	8.2%	19.9	-0.9%	17.9%
CC(COc1ccc(/C=C/c2ccccc2)cc1)[N+](C)(C)C (stereo not drawn)	4.11µM*	3.26µM*	u	151.2	u	u
COC(=O)[C@@]1(Cc2ccc(F)cc2)[C@H]2c3cc(C(=O)N4CCCC4)n(Cc4ccc(Cl)c(C(F)(F)F)c4)c3C[C@H]2CN1C(=O)c1ccccc1	20.6µM*	20.6µM*	u	-5.1	x	u
CC(C)Cc1ccc(S(=O)(=O)N2CCC(c3ccncc3)CC2)cc1	9.2µM*	7.31µM*	x	x	x	x
COC(=O)c1cc(NC(=O)c2ccc3c(c2)NC(=O)c2ccccc2S3)cc(C(=O)OC)c1	4.61µM*	6.51µM*	x	x	x	x
COc1ccc(NC(=O)CCc2c(C)nc3c(c2C)c(=O)n(C)c(=O)n3C)cc1OC	10.9%	u	x	x	x	x
O=C(NCc1cn(-c2ccccc2)nc1-c1ccc(F)cc1)c1cccc([N+](=O)[O-])c1	u	u	-9.9%	-75.4*	-13.6%	-4.7%
Cc1cccc(OCc2nnc(SCC(=O)O)n2-c2ccccc2)c1	-2.0%	-0.5%	-6.0%	-26.4	-0.4%	-6.4%
O=C1Cc2ccccc2C(=O)N1Nc1ccccc1	u	u	-16.8%	13.1	5.3%	18.4%
COC(=O)c1ccc(S(=O)(=O)N2CCc3ccccc32)cc1	-77.5%	u	u	28.6	-8.7%	9.2µM*
COC(=O)[C@@]12CCCCN1[C@H](c1ccc(-c3ccc(OC)cc3)c(OC)c1)[C@@H]1C(=O)N(C)C(=O)[C@@H]12	20.6µM*	u	-5.5%	-11.8	10.1%	-5.9%
COc1ccc(CCNC(=O)C2CC(c3ccc([N+](=O)[O-])cc3)=NO2)cc1 (stereo not drawn)	6.51µM*	u	13.7%	21.4	4.1%	9.2%
CC1(c2nc3ccccc3[nH]2)CCC(=O)N1C1CC1 (stereo not drawn)	7.4%	15.6%	26.8%	34.5	x	10.3%
N[C@@H](CCS(=O)O)C(=O)O	u	-9.1%	x	x	x	x
Cc1csc(=O)n1CC(=O)Nc1ccc(Cl)cc1F	u	-24.0%	-0.1%[9.24 µM]	-12.5	-15.5%	2.1%
CC(=O)c1c(C)n(C)c2ccc(OC(=O)c3ccc([N+](=O)[O-])cc3)cc12	-21.3%	13.7%	3.3%	0.0	5.1%	9.2%
O=C(Cn1ccn(-c2ccc(F)cc2)c(=O)c1=O)Nc1ccc(F)cc1	9.1%	-5.4%	x	x	x	x
